# Measurements: PubChem BioAssay (EPA / NIEHS)
# Results filed as inconclusive are left out. Activity calls are given as the source filed them. The calls were made as follows, unless noted: active = hit-call score of the fitted dose curve at least 0.9, where 1 is the maximum; inconclusive = response in the unintended direction; inactive = score below 0.9.
# Legend:
# [1] = CLD_ACTIN_48hr: CellzDirect (CLD) Gene Expression Assay for Baseline Control (Actin) at 48 hours (AID 2283702)
# In short: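 Primary human hepatocytes (two donor preparations) dosed daily for two days with ToxCast chemicals at multiple concentrations versus 0.2% DMSO vehicle; harvested at 48 h. Actin mRNA measured as a background control by quantitative nuclease protection assay with chemiluminescence.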
# [2] = read-out: glucuronosyltransferase (UGT1A1), UGT1A1 (gene 54658); experiment: CLD_UGT1A1_48hr: CellzDirect (CLD) Gene Expression Assay for glucuronosyltransferase (UGT1A1) at 48 hours (AID 2283709);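 also: actives increase expression relative to DMSO so potency refers to induction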
# In short: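 Human primary hepatocytes dosed daily for two days (0.2% DMSO vehicle), harvested at 48 h. UGT1A1 mRNA induction measured by quantitative nuclease protection assay with chemiluminescence; gain of signal versus DMSO; cytotoxicity flagged from morphology.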
# [3] = read-out: sulfotransferase (SULT2A), SULT2A1 (gene 6822); experiment: CLD_SULT2A_48hr: CellzDirect (CLD) Gene Expression Assay for sulfotransferase (SULT2A) at 48 hours (AID 2283710);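 also: hits raise SULT2A1 transcript above the 0.2% DMSO vehicle baseline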
# In short: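 Primary human hepatocytes (two donor preparations) dosed daily for two days with chemicals at multiple concentrations, vehicle 0.2% DMSO; SULT2A1 mRNA induction at 48 h by quantitative nuclease protection assay, chemiluminescent read-out, fitted for gain of signal versus DMSO.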
# [4] = read-out: HMG-CoA synthase (HMGCS2), HMGCS2 (gene 3158); experiment: CLD_HMGCS2_48hr: CellzDirect (CLD) Gene Expression Assay for HMG-CoA synthase (HMGCS2) at 48 hours (AID 2283711)
# In short: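 Primary human hepatocytes from two donors dosed daily for two days, 0.2% DMSO vehicle. HMGCS2 mRNA measured 48 h after dosing by quantitative nuclease protection assay with chemiluminescent read-out; induction fitted relative to DMSO, cytotoxicity flagged by microscopy.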
# [5] = read-out: Broad substrate specificity ATP-binding cassette transporter ABCG2 (Homo sapiens) (UniProt Q9UNQ0); experiment: CLD_ABCG2_48hr: CellzDirect (CLD) Gene Expression Assay for ABC Transporter (ABCG2) at 48 hours (AID 2283704);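 as to AC50: potency for induction of ABCG2 mRNA above the DMSO baseline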
# In short: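 Primary human hepatocytes from two donors, dosed daily for 2 days, 0.2% DMSO vehicle, several concentrations. ABCG2 mRNA at 48 h by qNPA chemiluminescence, gain fitted versus DMSO; cytotoxicity flagged by morphology.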
# [6] = STM_H9_OrnithineISnorm_perc: Stemina devTOX quickPredict H9 human embryonic stem cell (hESC)-based Assay for Ornithine (ORN) Metabolite Biomarker, Normalized (AID 2283712; active = hit-call score of the fitted dose curve at least 0.9, where 1 is the maximum; inactive = score below 0.9;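 also: ornithine released into spent medium during last day measured by mass spectrometry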)
# In short: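 Undifferentiated pluripotent H9 hESCs were exposed to compound for 72h, with media and compound replaced every 24h. Ornithine in final 24-h conditioned media was measured by UPLC-HRMS, normalized to 13C-labeled spike-in standard and to median 0.1% DMSO control.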
# [7] = STM_H9_CystineISnorm_perc: Stemina devTOX quickPredict H9 human embryonic stem cell (hESC)-based Assay for Cystine (CYSS) Metabolite Biomarker, Normalized (AID 2283713; active = hit-call score of the fitted dose curve at least 0.9, where 1 is the maximum; inactive = score below 0.9)
# In short: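 Undifferentiated H9 hESCs were exposed to compound for 72h, with medium and compound replaced every 24h. Final-24h conditioned medium was deproteinized and analyzed by UPLC-HRMS. Cystine EIC area was normalized to spiked C13 standard and 0.1% DMSO median.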
# [8] = Tanguay_ZF_120hpf_ActivityScore_legacy: (Legacy) Oregon State University Tanguay Lab 120 Hour Post-fertilization zebrafish Assay Score for Activity (AID 2283742);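 as to AC50: dechorionated Tropical 5D wild-type zebrafish embryos held singly per well; static exposure from 6 hpf until 120 hpf at 28 °C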
# In short: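 Embryos are staged, enzymatically dechorionated at 4 hpf, placed individually at 6 hpf, then held in test chemical (0.64% DMSO) at 28C until 120 hpf. Mortality and malformations are scored by brightfield, with non-mortality endpoints skipped for dead embryos.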
# [9] = CEETOX_H295R_MTT_cell_viability: Viability Assessment in the CeeTox HT-H295R MTT Assay (AID 2283718; active = hit-call score of the fitted dose curve at least 0.9, where 1 is the maximum; inactive = score below 0.9)
# In short: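 MTT reduction (0.5 mg/ml, 4 h at 37 C; absorbance at 570 and 650 nm) gave viability as background-corrected percent change versus controls. H295R cells had 48 h forskolin (10 uM) prestimulation, then 48 h chemical exposure at 0.1% DMSO.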
# [10] = target: Luciferin 4-monooxygenase (Photinus pyralis) (UniProt P08659); experiment: CCTE_Simmons_QuantiLum_inhib_2: CCTE's Firefly Luciferase Inhibition Assay, Simmons Lab (AID 2283767);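 as to AC50: potency for inhibitors that lower luciferase luminescence relative to DMSO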
# In short: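 Recombinant firefly luciferase (5 ng/well, 200 mM potassium phosphate with 1 mg/ml BSA) was exposed to 8 concentrations from 5 nM to 87.5 uM (final, 0.5% DMSO) for 30 min at 37C in the dark. Loss of luminescence versus DMSO was read after injecting D-luciferin/ATP-analogue reagent.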
# [11] = read-out: xenobiotic metabolism (CYP1A2), CYP1A2 (gene 1544); experiment: CLD_CYP1A2_48hr: CellzDirect (CLD) Gene Expression Assay for xenobiotic metabolism (CYP1A2) at 48 hours (AID 2283703)
# In short: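 Primary human hepatocytes from two donor preparations were dosed daily for two days at multiple concentrations in 0.2% DMSO vehicle. CYP1A2 mRNA was measured at 48 hours by chemiluminescent quantitative nuclease protection assay, with gain of signal fitted versus DMSO and cytotoxicity annotated from morphology.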
# [12] = system: Thyroperoxidase (TPO), gene 445522; experiment: CCTE_Simmons_GUA_TPO: CCTE's Guaiacol Assay for Thyroperoxidase (TPO) Inhibition, Simmons Lab (AID 2283750)
# In short: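 Porcine thyroid microsomes (25 ug) in 200mM potassium phosphate, preincubated 30 s at 37C with compound (8 concentrations, 5 nM–87.5 uM) and 35mM guaiacol; 1mM H2O2 starts reaction. Absorbance change at 450nm over first 80 s; loss of signal versus DMSO, three replicates.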
# [13] = ArunA_NOG_NucleusCount: ArunA Biomedical's Neurite Outgrowth (NOG) Assay for Nucleus Count (AID 2283756)
# In short: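 Human H9-derived differentiated neurons were exposed for 48 h right after seeding. Hoechst-stained nuclei gated by size and intensity were counted by automated high-content imaging as viable neurons. Loss of signal vs DMSO.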
# [14] = ArunA_Migration_hNP: ArunA Biomedical's Oris Neuroprogenitor (hNP) Cell Migration Assay (AID 2283754)
# In short: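 Human H9-derived hNP1 neuroprogenitors on Matrigel with LIF/bFGF, plated around seeding stoppers for 16 h at 37C; stoppers removed at start of 72 h chemical exposure. Calcein-AM staining, fluorescence 494/517 nm in detection zone; loss-of-signal vs DMSO; cytochalasin D control.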
# [15] = ArunA_NOG_BranchPointsPerNeurite: ArunA Biomedical's Neurite Outgrowth (NOG) Assay for Branch Points Per Neurite (AID 2283759)
# In short: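 Automated image analysis traced neurites (processes >10 um) from valid cell bodies after Hoechst and βIII-tubulin staining. hNN cells from H9 embryonic stem cells, 48 h exposure. Fitted bidirectionally against DMSO.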
# [16] = ArunA_NOG_NeuriteLength: ArunA Biomedical's Neurite Outgrowth (NOG) Assay for Neurite Length (AID 2283757)
# In short: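 Differentiated human H9-derived neurons were exposed for 48 h from seeding, then stained with Hoechst and βIII-tubulin. Automated high-content imaging gave total neurite length per valid neuron, counting processes >10 um. Loss of signal was scored versus DMSO.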
# [17] = ArunA_NOG_NeuritesPerNeuron: ArunA Biomedical's Neurite Outgrowth (NOG) Assay for Neurites Per Neuron (AID 2283758)
# In short: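 Differentiated human H9-derived neurons exposed to chemicals for 48 h from seeding, then stained with Hoechst and βIII-tubulin/DyLight 488. Automated imaging counted neurites (processes >10 um) per valid neuron; loss of signal versus DMSO scored.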
# Sequence of Broad substrate specificity ATP-binding cassette transporter ABCG2 (Homo sapiens) (Q9UNQ0 whole entry, looked up): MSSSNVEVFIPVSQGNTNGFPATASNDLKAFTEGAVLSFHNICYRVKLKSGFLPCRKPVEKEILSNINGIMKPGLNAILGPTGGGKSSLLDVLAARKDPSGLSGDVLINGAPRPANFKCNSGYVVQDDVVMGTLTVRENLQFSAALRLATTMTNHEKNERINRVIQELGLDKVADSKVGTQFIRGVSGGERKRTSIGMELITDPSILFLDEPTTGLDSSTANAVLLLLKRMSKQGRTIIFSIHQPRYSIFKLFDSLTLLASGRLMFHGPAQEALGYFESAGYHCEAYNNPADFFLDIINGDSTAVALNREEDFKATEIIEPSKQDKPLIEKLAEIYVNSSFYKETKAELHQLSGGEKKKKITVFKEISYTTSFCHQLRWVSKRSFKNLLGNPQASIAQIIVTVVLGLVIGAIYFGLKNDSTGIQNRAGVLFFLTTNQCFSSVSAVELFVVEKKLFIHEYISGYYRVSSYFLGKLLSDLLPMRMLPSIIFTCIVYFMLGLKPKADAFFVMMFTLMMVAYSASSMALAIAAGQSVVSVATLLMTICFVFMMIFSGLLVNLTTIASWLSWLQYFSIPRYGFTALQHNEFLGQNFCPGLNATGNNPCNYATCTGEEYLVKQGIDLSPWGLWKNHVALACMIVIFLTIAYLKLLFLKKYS
# Sequence of Luciferin 4-monooxygenase (Photinus pyralis) (P08659 whole entry, looked up): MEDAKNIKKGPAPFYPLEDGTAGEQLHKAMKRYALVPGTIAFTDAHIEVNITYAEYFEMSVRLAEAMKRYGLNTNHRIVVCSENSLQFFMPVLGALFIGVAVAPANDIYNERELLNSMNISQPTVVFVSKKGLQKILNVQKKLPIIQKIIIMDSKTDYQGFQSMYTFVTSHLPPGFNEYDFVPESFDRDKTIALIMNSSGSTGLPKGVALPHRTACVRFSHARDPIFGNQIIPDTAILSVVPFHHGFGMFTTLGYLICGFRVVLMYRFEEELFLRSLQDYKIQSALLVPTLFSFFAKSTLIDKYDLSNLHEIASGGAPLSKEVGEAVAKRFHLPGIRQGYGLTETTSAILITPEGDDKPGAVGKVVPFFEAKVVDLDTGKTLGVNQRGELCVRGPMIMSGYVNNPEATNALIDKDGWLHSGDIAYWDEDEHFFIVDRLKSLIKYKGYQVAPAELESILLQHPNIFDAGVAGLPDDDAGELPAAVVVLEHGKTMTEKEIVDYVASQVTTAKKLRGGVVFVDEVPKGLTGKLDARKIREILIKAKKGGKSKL
smiles,measurement,setting,value
CCOC(=O)[C@H](C)Oc1ccc(Oc2nc3ccc(Cl)cc3o2)cc1,outcome,[1],inactive
same,outcome,[2],inactive
same,outcome,[3],inactive
same,outcome,[4],inactive
COC(=O)c1ccc(I)cc1S(=O)(=O)NC(=O)Nc1nc(C)nc(OC)n1,outcome,[1],inactive
same,outcome,[5],inactive
same,outcome,[2],inactive
same,outcome,[3],inactive
same,outcome,[6],inactive
same,outcome,[7],inactive
same,outcome,[8],inactive
CCCCCOC(=O)COc1cc(N2C(=O)C3=C(CCCC3)C2=O)c(F)cc1Cl,outcome,[1],inactive
same,outcome,[5],inactive
same,outcome,[2],inactive
same,AC50,[6],0.104 µM (active)
same,outcome,[7],inactive
same,outcome,[9],inactive
same,outcome,[8],inactive
Cc1nn(C)c(Oc2ccccc2)c1C=NOCc1ccc(C(=O)OC(C)(C)C)cc1,outcome,[1],inactive
same,outcome,[5],inactive
same,outcome,[3],inactive
same,outcome,[4],inactive
same,AC50,[6],0.0118 µM (active)
same,AC50,[7],0.128 µM (active)
same,AC50,[8],2.45 µM (active)
CCCN(CCC)C(=O)SCC,outcome,[1],inactive
same,outcome,[5],inactive
same,outcome,[2],inactive
same,outcome,[3],inactive
same,outcome,[4],inactive
same,outcome,[9],inactive
same,outcome,[8],inactive
OB(O)O,outcome,[1],inactive
same,outcome,[2],inactive
same,outcome,[3],inactive
same,outcome,[4],inactive
same,outcome,[6],inactive
same,outcome,[7],inactive
same,outcome,[8],inactive
CCC(O)=C1C(=O)CC(C(=O)O)CC1=O (configuration not stated),outcome,[1],inactive
same,outcome,[5],inactive
same,outcome,[2],inactive
same,outcome,[3],inactive
same,outcome,[4],inactive
COCCO,outcome,[1],inactive
same,outcome,[5],inactive
same,outcome,[2],inactive
same,outcome,[3],inactive
same,outcome,[8],inactive
C#CCOC(=O)[C@@H](C)Oc1ccc(Oc2ncc(Cl)cc2F)cc1,outcome,[1],inactive
same,outcome,[5],inactive
same,outcome,[2],inactive
same,outcome,[3],inactive
same,outcome,[4],inactive
same,AC50,[6],65.5 µM (active)
same,AC50,[7],11.1 µM (active)
same,outcome,[9],inactive
same,outcome,[8],inactive
COC(=O)c1c(Cl)nn(C)c1S(=O)(=O)NC(=O)Nc1nc(OC)cc(OC)n1,outcome,[1],inactive
same,outcome,[2],inactive
same,outcome,[3],inactive
same,outcome,[4],inactive
CCCOC(=O)c1ccc(C(=O)OCCC)nc1,outcome,[1],inactive
same,outcome,[2],inactive
same,outcome,[3],inactive
same,AC50,[4],0.269 µM (active)
same,AC50,[8],3.83 µM (active)
same,outcome,[10],inactive
CCOC(=O)COc1cc(-n2ncc(C(F)(F)F)c(C)c2=O)c(F)cc1Cl,outcome,[1],inactive
same,outcome,[5],inactive
same,outcome,[2],inactive
same,outcome,[3],inactive
same,outcome,[8],inactive
C=CCOC(Cn1ccnc1)c1ccc(Cl)cc1Cl (configuration not stated),outcome,[1],inactive
same,AC50,[5],34.9 µM (active)
same,outcome,[2],inactive
same,outcome,[6],inactive
same,outcome,[7],inactive
same,outcome,[9],inactive
same,AC50,[8],11.7 µM (active)
CCNc1nc(N)nc(Cl)n1,outcome,[1],inactive
same,outcome,[5],inactive
same,outcome,[3],inactive
same,outcome,[6],inactive
same,outcome,[7],inactive
same,outcome,[9],inactive
same,outcome,[8],inactive
N#CSCSc1nc2ccccc2s1,outcome,[1],inactive
same,outcome,[5],inactive
same,AC50,[6],17.2 µM (active)
same,AC50,[7],15.2 µM (active)
same,AC50,[8],0.11 µM (active)
same,AC50,[10],0.435 µM (active)
CCCCOC(=O)C(C)Oc1ccc(Oc2ccc(C(F)(F)F)cn2)cc1 (configuration not stated),outcome,[1],inactive
CCOC(=O)NCCOc1ccc(Oc2ccccc2)cc1,outcome,[11],inactive
N[C@@H](Cc1cc(I)c(Oc2ccc(O)c(I)c2)c(I)c1)C(=O)O,AC50,[12],13.1 µM (active)
same,outcome,[13],inactive
CC(C)CCCCCCc1ccc(O)cc1,AC50,[14],17 µM (active)
same,outcome,[15],inactive
S=C(S)NCCNC(=S)S.[Mn+2].[S-]C([S-])=NCCN=C([S-])[S-].[Zn+2],outcome,[13],inactive
same,outcome,[16],inactive
same,outcome,[17],inactive
